Data from PubChem BioAssay (NCI).
This is part of a sample that, as a whole, favours compounds with a hit. Of some 83,000 tested, about 20% had one in any assay.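 Testing used 96-well plates and a 48-hour single-concentration exposure. Example: -40 means 40% of the starting cells died.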 Values without a mark were called inactive. Active and inactive are the calls of the source. How the source made its calls: active means growth percent below 10; inactive means the rest.

How the values were obtained:
Experiment in all cases: NCI-60 one-dose screen, 48 h (100 = growth as untreated, 0 = no growth, -100 = all killed)
Details in all cases: 10 µM unless noted
[1] = test system: NCI-H23 lung
[2] = test system: NCI-H226 lung
[3] = test system: NCI-H322M lung
[4] = test system: HOP-62 NSCLC
[5] = test system: NCI-H460 lung
[6] = test system: HOP-92 NSCLC
[7] = test system: NCI-H522 lung
[8] = test system: A549/ATCC NSCLC
[9] = test system: 786-0 renal
[10] = test system: COLO 205 colon
[11] = test system: DU-145 prostate
[12] = test system: K-562 leukemia
[13] = test system: MALME-3M melanoma
[14] = test system: MDA-MB-231 breast
[15] = test system: RXF 393 renal
[16] = test system: SF-268 CNS
[17] = test system: SF-295 CNS
[18] = test system: SF-539 CNS
[19] = test system: UACC-257 melanoma
[20] = test system: M14 melanoma

| SMILES | growth [1] | growth [2] | growth [3] | growth [4] | growth [5] | growth [6] | growth [7] | growth [8] | growth [9] | growth [10] | growth [11] | growth [12] | growth [13] | growth [14] | growth [15] | growth [16] | growth [17] | growth [18] | growth [19] | growth [20] |
| --- | --- | --- | --- | --- | --- | --- | --- | --- | --- | --- | --- | --- | --- | --- | --- | --- | --- | --- | --- | --- |
| Cc1cc(Cl)nc(N(CCCNc2ccnc3cc(Cl)ccc23)Cc2ccco2)n1 | 8.17% (active) | 24.1% | 42.8% | 25.7% | 16.7% | -3.26% (active) | 13.8% | 29.2% | 19.5% | -54.5% (active) | 46.2% | 0.302% (active) | 4.4% (active) | 22.9% | 26.6% | 52.5% | 20.6% | 20.1% | 23.3% | -6.17% (active) |
| C=C(C)[C@@H]1CC[C@]2(c3nnc(-c4ccncc4)o3)CC[C@]3(C)[C@H](CC[C@@H]4[C@@]5(C)CCC(=O)NC(C)(C)[C@@H]5CC[C@]43C)[C@@H]12 | 94.7% | 87.8% | 94.3% | 97.9% | 98.5% | 71.9% | 93.9% | 92.8% | 96.2% | 109% | 108% | 80.5% | 101% | 89.8% | 97.9% | 89.5% | 99.4% | 96.9% | 97.9% | 99% |
| CN(C)CCCCC(C(=O)CBr)(c1ccccc1)c1ccccc1 | 30.6% | 86.1% | 74.5% | 51.8% | 49.5% | -12.2% (active) | -90% (active) | 49.7% | 5.16% (active) | -76% (active) | 31% | -7.09% (active) | -55.9% (active) | 38.1% | -51.5% (active) | 48.7% | 43.7% | 20.2% | 6.07% (active) | 18.8% |
| N#CC1=C(N)Oc2ccc3ccccc3c2C1c1ccccc1 (stereo not given) | 43.9% | 51.6% | 62.1% | 39.7% | 21.7% | 62.6% | 34.7% | 51% | 35.5% | 32.6% | 51.2% | 14.9% | 42.3% | 47% | 23.3% | 52.2% | 4.96% (active) | 11.4% | 61.7% | 13.6% |
| Oc1cccc2ccc(N/N=C/c3cc(CN4CCCCC4)c(O)c4ncccc34)nc12 | -10.8% (active) | -30% (active) | 25.5% | 1.83% (active) | -40.3% (active) | 36.9% | -16% (active) | -10.3% (active) | 5.33% (active) | 8.41% (active) | 24.1% | 13.1% | 19.1% | -4.71% (active) | 9.94% (active) | 12.6% | -5.38% (active) | 4.73% (active) | 13.4% | -24.8% (active) |
| CN1CCN(c2nc(-c3csc(-c4cccs4)n3)cc3ccccc23)CC1 | 79.1% | 94.5% | 81% | 68.3% | -25.6% (active) | 23% | 70.7% | 47.9% | 48.1% | -51.1% (active) | 55.8% | -35.9% (active) | 70.4% | 41.6% | 40.3% | 49.6% | 83% | 86.7% | 21.6% | -44.9% (active) |
| C=C(C)[C@@H]1CC[C@]2(C(=O)N3CCN(C)CC3)CC[C@]3(C)[C@H](CC[C@@H]4[C@@]5(C)C/C(=C/c6ccc(C(F)(F)F)cc6)C(=O)C(C)(C)[C@@H]5CC[C@]43C)[C@@H]12 | 99.2% | 101% | 96.5% | 96.6% | 97.9% | 78.1% | 94.4% | 92.6% | 90.3% | 105% | 104% | 72.9% | 90.8% | 94.9% | 97.4% | 92.8% | 101% | 88.6% | 98.5% | 94.8% |
| COc1cc2c(cc1-c1c(C)noc1C)ncc1nc(C3CCCCC3)n([C@@H](C)COC(F)F)c12 | 56.8% | 55.5% | 41.9% | 28.6% | 53% | 27.7% | 26.2% | 33.2% | 42.8% | 9.21% (active) | 61% | 24.2% | 72.1% | 41% | 52.2% | 55.6% | 45.3% | 31.6% | 28.2% | 34.7% |
| CCCCC[C@H]1C/C=C2/C(=O)C(Cl)=C[C@@H]2C/C=C\CCCC(=O)O1 | -34.5% (active) | -32.7% (active) | -74.2% (active) | -36.7% (active) | -16.6% (active) | -48.9% (active) | -73.1% (active) | -35.6% (active) | -73.4% (active) | -63.1% (active) | -83.1% (active) | 2.39% (active) | -35.2% (active) | -10.7% (active) | -90.9% (active) | -37.1% (active) | -35% (active) | -76.7% (active) | -53.3% (active) | -52.8% (active) |
| COc1ccc2c(c1)c(-c1nc(-c3c[nH]c4ncccc34)cs1)cn2CCN | 68% | 70.6% | 57.7% | 58.3% | 45% | 29% | 65.6% | 48.2% | 72.1% | 32.2% | 59.7% | 41.5% | 81.6% | 53.7% | 59.9% | 80.1% | 95.3% | 68.8% | 98.2% | 67.5% |
| Cc1cc(N2CCCCC2)nc(N(CCNc2ccnc3cc(Cl)ccc23)Cc2ccco2)n1 | 9.31% (active) | 80.1% | 68.9% | 24.3% | 8.11% (active) | 52% | 19.1% | 36.6% | 23.4% | -13.7% (active) | 46.4% | 2.04% (active) | 40.2% | 32.9% | 33.3% | 60.7% | 48.7% | 30.7% | 88% | 9.4% (active) |
| Cc1ccc(Sc2sc(-c3ccccc3)nc2[P+](c2ccccc2)(c2ccccc2)c2ccccc2)cc1 | -12.2% (active) | -3.15% (active) | -19.1% (active) | -0.272% (active) | -19.1% (active) | -40.4% (active) | -5.65% (active) | 6.14% (active) | 6.12% (active) | -25.3% (active) | 10.7% | 2.4% (active) | -22.4% (active) | -29.5% (active) | -21.5% (active) | 15.5% | -20.9% (active) | 11.8% | 2.98% (active) | -7.46% (active) |
| C=C1C(=O)O[C@H]2[C@H]1CC/C(COC(=O)NCc1cc3ccccc3[nH]1)=C\CC[C@@]1(C)O[C@@H]21 | 35.8% | 64.5% | 88.3% | 58.3% | 55.3% | -14.3% (active) | -84.4% (active) | 77.4% | -84.5% (active) | -52.2% (active) | 1.16% (active) | -5.26% (active) | -59.4% (active) | -42.5% (active) | -86.2% (active) | 59.3% | 90.1% | -46.2% (active) | 46.2% | -27.9% (active) |
| N#CC1=C(N)Oc2c(sc3c(F)cccc23)C1c1ccc(Cl)cc1 (stereo not given) | 43.7% | 74.9% | 55.1% | 28.8% | 13.1% | 36.9% | 6.14% (active) | 38% | 21.1% | 38.4% | 41% | 14.2% | 57.9% | 43.5% | 9.87% (active) | 45.3% | 20.2% | -0.306% (active) | 66.4% | -26.1% (active) |
